Assay outcomes from PubChem.
GALR2 ag – agonists of human galanin receptor 2 (GALR2); 140,000 compounds, 0.48% hits; activation, % (test concentration not listed); AID 803; GALR2-expressing cells, agonist activation read-out; in the data active = activation above about 5%, passing the limit was not always enough;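 also: 0% = vehicle buffer wells and 100% = reference agonist at full effect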
Target sequence (O43603 whole entry, looked up): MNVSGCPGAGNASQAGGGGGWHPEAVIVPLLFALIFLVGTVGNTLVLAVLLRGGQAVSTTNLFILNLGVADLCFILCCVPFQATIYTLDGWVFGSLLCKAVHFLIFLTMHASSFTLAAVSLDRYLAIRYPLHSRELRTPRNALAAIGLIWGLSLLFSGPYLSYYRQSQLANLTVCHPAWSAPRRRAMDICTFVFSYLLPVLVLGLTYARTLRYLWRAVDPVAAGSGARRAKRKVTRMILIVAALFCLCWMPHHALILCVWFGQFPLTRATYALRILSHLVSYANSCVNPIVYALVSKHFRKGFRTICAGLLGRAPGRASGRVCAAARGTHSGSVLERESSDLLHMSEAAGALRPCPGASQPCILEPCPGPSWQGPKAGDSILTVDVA
GALR2 blocker – GALR2 (human) receptor antagonism | GALR2-expressing cells, antagonist mode | inhibition, % at 4 µM | 140,000 compounds, 0.39% hits | AID 828;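 also: cells stimulated with galanin 1-16 at roughly its EC80; 0% = agonist challenge control and 100% = basal control without agonist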
S1P2 antag – S1P2 (human) receptor antagonism; cell-based S1P2 antagonist assay, inhibition at 5 uM; inhibition, % at 5 µM; 97,000 compounds, 0.21% hits; in the data active = inhibition above about 45%;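 also: CRE beta-lactamase reporter cells expressing human S1P2 stimulated with S1P; 0% = agonist at EC80 alone and 100% = agonist plus reference antagonist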
S1P2 ag – activates the human S1P2 receptor | O95136 | S1P2-expressing cell line, agonist reporter read-out | activation, % at 4.5 µM | 97,000 compounds, 0.46% hits | AID 729; in the data active = activation above about 16%;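 also: 0% = vehicle low control and 100% = maximal reference agonist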
GALR2 ant conf – confirmation of human galanin receptor 2 (GALR2) antagonists; GALR2-expressing cells, antagonist mode, inhibition; 480 compounds, 60% hits; shares compounds with GALR2 blocker; inhibition, % at 4 µM; AID 866;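 also: cells stimulated with galanin at about its EC80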
BLA inh counter – counter-screen for GALR2 antagonists: beta-lactamase reporter inhibitors; CHO NFAT-BLA reporter, beta-lactamase FRET, thapsigargin-stimulated; 480 compounds, 36% hits; shares compounds with GALR2 blocker; inhibition, % at 4.2 µM;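 active = inhibition above the mean inhibition across tested compounds plus 3 SD, cut at about 27% in these data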;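 also: 0% = 500 nM thapsigargin stimulated wells and 100% = unstimulated BSA only wells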
An asterisk follows results filed as active; / = not tested or not shown. This is a sample that favours compounds with a hit; in the whole collection about 1.2% have one here. Rule as the data show it, unless noted: active = inhibition above about 27%; inactive = the rest.

SMILES	GALR2 ag	GALR2 blocker	S1P2 antag	S1P2 ag	GALR2 ant conf	BLA inh counter
c1ccc2nc3c(nc2c1)[nH]c1ccccc13	-0.8	10.2	/	/	/	/
Cc1cccn2c(=O)c(/C=C(\C#N)C(=O)NC3CCS(=O)(=O)C3)c(N3CCC(C)CC3)nc12 (configuration not stated)	4.5	-19.2	/	/	/	/
CC(=O)c1c(C)[nH]c(C(=O)OCC(=O)Nc2cc(Cl)ccc2[N+](=O)[O-])c1C	-0.9	24.9	/	/	/	/
COc1ccc2[nH]c(=O)c(CN(CCCN(C)C)C(=O)Nc3ccccc3)cc2c1	-0.5	-0.9	13.0	-3.2	/	/
Cc1ccc(C)c(S(=O)(=O)Nc2ccc(O)cc2)c1	-4.1	-2.2	11.7	-2.5	/	/
Cc1ccc(S(=O)(=O)NC(C(=O)Oc2ccc3c(C(F)(F)F)cc(=O)oc3c2)c2ccccc2)cc1 (configuration not stated)	-0.1	34.8*	/	/	25.3	30.8*
Nc1nc(Nc2cccc(F)c2)nc2ccccc12	-1.5	31.4*	/	/	24.1	13.3
O=C(Cc1cccs1)Nc1cccc(-c2nc3cc4ccccc4cc3[nH]2)c1	-0.5	27.5*	/	/	30.1*	9.9
CCCC(c1nnnn1Cc1ccco1)N1CCN(C2CCCC2)CC1 (configuration not stated)	-1.8	69.5*	/	/	6.8	27.3*
Cc1ccccc1CS(=O)(=O)c1nnc([C@H](Cc2ccccc2)NC(=O)OC(C)(C)C)o1	2.9	28.0*	23.9	-5.2	32.9*	55.6*
COc1ccccc1NC(=O)COc1ccccc1	-0.8	4.1	13.7	-3.9	/	/
COc1ccc(N2CCN(CCCNS(=O)(=O)c3ccc4c(c3)oc(=O)n4C)CC2)cc1	-2.1	-2.0	-5.3	-8.5	/	/
CC1=CC(C)(C)N(C(=O)CSc2nnc(C)s2)c2ccc(C)cc21	-0.7	1.9	-9.7	-1.6	/	/
COCCCN(C(=O)c1ccco1)c1nc(-c2cc(OC)ccc2OC)cs1	-0.8	84.6*	-2.8	-1.9	4.8	11.7
Fc1ccc(CSc2ncnc3c2oc2ccccc23)cc1	-0.7	-7.1	/	/	/	/
COc1cccc(C2CC3(CC(C)(C)NC(=S)N3)Oc3cc(O)ccc32)c1 (configuration not stated)	0.3	1.3	/	/	/	/
COc1ccc(COc2cc(-c3cccc(OC)c3)nc3ccc(NC(=O)c4ccc(C)cc4)cc23)cc1	-2.5	13.2	/	/	/	/
Nc1[nH]nc2c1NN(c1ccc(Cl)cc1Cl)N2	-3.0	8.9	/	/	/	/
CCCc1nc2ccccc2c(C(=O)OCC(=O)Nc2ccc(S(=O)(=O)N3CCOCC3)cc2)c1CC	0.2	-17.6	-19.7	-1.0	/	/
COc1ccc(Cn2c3ccc(OC)cc3c3nc4ccccc4nc32)cc1	-1.7	-7.1	/	/	/	/
Cc1cc(C(=O)COC(=O)c2ccccc2O)c(C)n1Cc1cccs1	-3.0	-0.9	-11.1	-0.3	/	/
Brc1ccccc1-c1nnc(CSc2nnc3sc4ccccc4n23)o1	-0.5	13.1	/	/	/	/
COc1cc2c(cc1OC)C(COc1ccc(F)cc1)N(C(=O)c1ccco1)CC2 (configuration not stated)	1.3	13.0	-22.1	0.0	/	/
Cc1nc2cc3nc(C)sc3cc2s1	-0.3	2.2	/	/	/	/
CCc1ccc2[nH]c(=O)c(CN(CCN(C)C)C(=O)Nc3ccccc3)cc2c1	-1.6	27.4*	9.1	-0.1	4.3	2.1
SMILES	GALR2 ag	GALR2 blocker	S1P2 antag	S1P2 ag	GALR2 ant conf	BLA inh counter
COc1cccc(CN2C(=O)c3cccc(N)c3C2=O)c1	1.9	31.4*	/	/	7.7	12.3
Nn1c(CSc2nc3ccccc3o2)nnc1CSc1nc2ccccc2o1	-1.0	-8.6	-0.4	-3.1	/	/
CC(=O)Nc1ccccc1OCC(=O)c1cc(C)n(Cc2cccs2)c1C	-0.9	38.8*	/	/	50.9*	24.4
CCOC(=O)c1sc(=S)n(C)c1NC(=O)c1ccccc1C	0.3	-2.6	/	/	/	/
Cc1cc(C(=O)OCC(=O)Nc2ccccc2[N+](=O)[O-])c2ccccc2n1	-1.0	40.3*	/	/	10.7	8.9
O=S(=O)(Nc1cc(Sc2cccc3cccnc23)c(O)c2ccccc12)c1ccccc1	0.4	31.2*	/	/	23.9	9.9
Cc1cc(C)n2nc(SCC(=O)c3ccccc3)nc2n1	-1.5	-0.1	-17.9	-3.3	/	/
Cn1c(O)c(C=NCC2CCNCC2)c(=O)n(C)c1=O	-2.6	-5.4	9.4	-2.8	/	/
CCOCCC(=O)Nc1cc(Cl)ccc1OC	0.5	-24.4	-22.9	-1.0	/	/
CCOc1ccc(C2=Nn3c(nnc3-c3ccccc3OC)SC2)cc1	5.3*	33.5*	5.8	5.3	31.9*	59.9*
Cn1c(=O)c2c(nc(SCC(=O)Nc3ccccc3)n2C)n(C)c1=O	-0.3	27.9*	/	/	8.5	1.4
COc1cc2nc(C)sc2cc1SC	-1.4	27.0*	/	/	8.1	4.5
COc1ccc(S(=O)(=O)NCC(c2cccnc2)N2CCN(c3ccccc3OC)CC2)cc1C (configuration not stated)	-2.1	-11.1	13.7	-1.4	/	/
CC1(C)CC(=O)C=C(NC2=CC3OC(c4ccccc4)OCC3OC2=O)C1 (configuration not stated)	-1.2	68.8*	/	/	76.1*	64.8*
COc1cc(N2CCCC2)c(OC)cc1/C=C(/C#N)c1ccc(Br)cc1	-3.2	63.0*	23.1	0.0	10.6	16.6
Cc1nn2c([nH]c(=O)c3ccccc32)c1C=O	-1.2	9.5	-2.5	-1.9	/	/
Cc1c(C(=O)Nc2ccncc2)sc2nc(-c3ccccc3)cn12	-0.3	27.6*	/	/	16.6	7.6
O=C(Nc1cccc2ncccc12)C12CC3CC(CC(C3)C1)C2	-0.3	-14.1	-9.5	-4.3	/	/
O=C(Nc1ccc(-c2nc3ccccc3o2)c(O)c1)c1cc(-n2cnnc2)ccc1Cl	0.6	-7.7	-7.7	3.1	/	/
C/C(=N\Nc1ccc([N+](=O)[O-])cc1)c1cccc(N)c1	-1.9	30.2*	14.1	-8.0	30.7*	16.0
Brc1ccc(C2=Nn3c(nnc3-c3ccncc3)SC2)cc1	0.4	-1.7	-6.3	-6.2	/	/
C=C1C(=O)[C@@]23[C@H](O)C[C@@H]4C(C)(C)CC[C@H](O)[C@@]4(C)[C@@H]2CC[C@@H]1[C@H]3O	-0.2	38.0*	/	/	38.2*	58.0*
Cn1c(=O)c2ncn(CC(=O)Nc3cccc(-c4nc5ccccc5s4)c3)c2n(C)c1=O	-2.8	7.0	16.8	-6.6	/	/
CC1(C)CC(=O)c2sc(NC(=O)c3cccs3)nc2C1	-0.8	1.7	4.0	-3.9	/	/
CCCn1c(=O)n(C)c(=O)c2c(SCC(=O)NC34CC5CC(CC(C5)C3)C4)nc(CC(C)C)nc21	-1.2	5.6	/	/	/	/
SMILES	GALR2 ag	GALR2 blocker	S1P2 antag	S1P2 ag	GALR2 ant conf	BLA inh counter
N#Cc1ccc(-c2ccccc2)nc1SCC(=O)c1cc2ccccc2oc1=O	-0.8	38.4*	30.5	-7.2	20.8	19.5
O=C(CSCc1nc2ccccc2[nH]1)N1CCN(c2ccc(F)cc2)CC1	-3.2	30.1*	9.9	-12.9	22.9	11.4
Cc1nc2nc(-c3cccs3)cn2nc1C	-1.1	28.4*	38.8	-12.8	31.3*	34.5*
COc1ccc(-c2nc(N)nc(C)c2Oc2ccccc2Br)c(O)c1	-2.3	-0.8	-3.6	-0.9	/	/
CCSc1nn2c(=O)c3ccccc3nc2s1	-0.9	1.3	-13.3	-3.6	/	/
CC(=O)c1ccc(N2CCN(C(=O)COc3ccc(F)cc3)CC2)c(F)c1	-1.7	28.4*	/	/	8.2	-2.3
COc1cc(Nc2cc(C)nc3ncnn23)cc(OC)c1	-2.0	30.2*	/	/	3.8	5.5
